Rows were chosen to be rich in hits. Some 5% of all compounds tested hit in one or more screens of this group.
SENP7 block: blocks the human protease SENP7; recombinant SENP7, Z-RLRGG-aminoluciferin luminescence, 40 min; 1.5% of 330,000 active; inhibition, % at 5 µM; Q9BQF6;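 active = inhibition above about 50% at the single test dose, limit read from the data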
SENP6 inh: SENP6 protease inhibition; Q9GZR1; Recombinant SENP6 catalytic domain, aminoluciferin luminescence; inhibition, % at 10 µM; 1.8% of 330,000 active; AID 2599;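 active = inhibition above about 50% at the single tested dose, limit read from the data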
EBI2 antag: blocks human EBI2 receptor beta-arrestin signaling. P32249. inhibition, % at 5 µM. 0.81% of 360,000 active. EBI2 beta-arrestin recruitment, luminescence, 7a,25-OHC stimulated. AID 651636; in the data active = inhibition above about 38%;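 note: enzyme fragment complementation signal reports receptor beta-arrestin coupling in cells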
Target sequence (P32249 whole entry, looked up, the tested form may be a part): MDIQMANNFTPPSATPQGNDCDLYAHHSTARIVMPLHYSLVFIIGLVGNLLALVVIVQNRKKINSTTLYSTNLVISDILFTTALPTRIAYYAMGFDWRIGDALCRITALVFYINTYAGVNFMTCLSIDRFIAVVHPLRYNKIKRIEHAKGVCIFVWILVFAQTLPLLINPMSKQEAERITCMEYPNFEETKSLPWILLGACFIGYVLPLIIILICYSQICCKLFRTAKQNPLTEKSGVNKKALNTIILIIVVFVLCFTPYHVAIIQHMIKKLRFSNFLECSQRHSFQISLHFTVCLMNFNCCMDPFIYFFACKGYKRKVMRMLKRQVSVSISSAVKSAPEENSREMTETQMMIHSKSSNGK
SENP8 block-1: blocks the human protease SENP8; Q96LD8; purified SENP8, Z-RLRGG-aminoluciferin cleavage, luminescence; inhibition, % at 10 µM; 1.2% of 330,000 active; in the data active = inhibition above about 50%
Target sequence (Q96LD8 whole entry, looked up): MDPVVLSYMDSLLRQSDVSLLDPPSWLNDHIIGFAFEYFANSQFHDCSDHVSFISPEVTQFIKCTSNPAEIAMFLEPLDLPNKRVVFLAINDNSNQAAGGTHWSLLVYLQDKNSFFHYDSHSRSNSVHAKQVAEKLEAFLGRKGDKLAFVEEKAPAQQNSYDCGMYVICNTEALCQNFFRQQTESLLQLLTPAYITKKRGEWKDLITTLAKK
SENP8 block-2: SENP8 (human) protease inhibition | recombinant SENP8, Nedd8 substrate fluorescence | 0.64% of 360,000 active | Q96LD8 | inhibition, % at 20 µM; in the data active = inhibition mostly above about 40%, no sharp cut-off; inactive = mostly below about 27%
AHR act: activators of human aryl hydrocarbon receptor; 2.5% of 320,000 active; activation, % at 5 µM; P35869; AID 2796; AHR-responsive luciferase reporter cells, luminescence; in the data active = activation above about 47%
SENP8 conf: confirmation of human SENP8 protease inhibitors; 15% of 1,400 active; shares compounds with SENP8 block-2; purified SENP8, Nedd8-AMC/pro-Nedd8 cleavage fluorescence, 30 min; inhibition, % at 25 µM; in the data active = inhibition mostly above about 39%, no sharp cut-off; inactive = mostly below about 34%
Each line names hits and unclear results; the compound was inactive in the other large screens (follow-up assays come after a bar, where shown).

COC/C=C/C1=CC2=CC(=O)C(C)(OC(=O)c3cnc4ccccc4n3)C(=O)C2=CN1C1CC1 (stereo unspecified)	SENP8 block-2 52.3 | SENP8 conf 52.5
Cc1c(N=C2N=C(NC(=O)c3cccs3)c3ccccc32)c(=O)n(-c2ccccc2)n1C	SENP8 block-2 60 | SENP8 conf inactive
CC1Nc2nc(NC(=O)C(C)(C)C)[nH]c(=O)c2N(C)C1C (stereo unspecified)	none
O=C(N/N=C/c1ccncc1)c1ccccn1	none
c1ccc(C2=NNC(c3ccco3)=Nc3ccccc32)cc1	none
CC(=O)Nc1nc2cc([N+](=O)[O-])ccc2s1	none
NC1=CC(=O)c2cccc3cccc1c23	none (no result: EBI2 antag, SENP8 block-2)
COC(=O)Nc1ccc(S(=O)(=O)NC2CCS(=O)(=O)C2)cc1 (stereo unspecified)	SENP8 block-2 45 | SENP8 conf inactive
CC1=NN(c2ccc(S(=O)(=O)O)cc2Cl)C(=O)C1	SENP8 block-2 75.6 | SENP8 conf inactive
C=C(C)Cn1c(C)cc(C)c(S(=O)(=O)c2cccc(C)c2)c1=O	none
COc1ccc(OC)c(S(=O)(=O)Nc2cccc3c(O)cccc23)c1	SENP8 block-2 47.5 | SENP8 conf inactive
Cc1cc(NC(=O)c2cc(-c3ccccc3)on2)no1	none
Cc1c(C#N)c(O)n(C)c(=O)c1N=Nc1ccc(S(N)(=O)=O)cc1	SENP8 block-2 49 (no result: SENP7 block, SENP6 inh, SENP8 block-1, AHR act) | SENP8 conf inactive
CCc1ccc2c(c1)c1nnc(NN)nc1n2C	SENP8 block-2 64.5 | SENP8 conf inactive
CC(C)c1ccc(S(=O)(=O)/N=C2/C=C(Sc3ncn[nH]3)C(=O)c3ccccc32)cc1	none (no result: SENP7 block, SENP6 inh, SENP8 block-1)
Cc1cccc(S(=O)(=O)NC(=O)C2(C)CCN2C(=O)C/C=C/c2ccccc2)c1 (stereo unspecified)	none (no result: SENP7 block, SENP6 inh, SENP8 block-1, AHR act)
COc1ccccc1NCC(O)COc1ccc(C(C)(C)C)cc1 (stereo unspecified)	none
COc1ccc2cc(C(=O)NCc3ccco3)c(=Nc3ccc(C(=O)O)cc3)oc2c1	none
Cc1ccc(CNc2ccc3c(c2)ncn3C(C)C)cc1	none
COc1ccc(-c2nn3c(COc4ccccc4)nnc3s2)cc1OC	none
O=C(COC(=O)c1ccccn1)NC(=O)c1ccccc1	none
COc1ccc(-c2cc(=O)[nH][nH]2)cc1	SENP8 block-2 41.5 | SENP8 conf inactive
CC(C)(C)OC(=O)N1CCC(c2c(C(=O)N3CCN(C(=O)c4ccco4)CC3)cnn2-c2ccc(F)cc2F)CC1	none
O=C1NC(Cc2ccccc2)c2nc3cc(Cl)ccc3c(=O)n2-c2cc(Cl)ccc21 (stereo unspecified)	none (no result: EBI2 antag, SENP8 block-2)
CCc1ccc2c(c1)c1nnc(NN)nc1n2CC	SENP8 block-2 72.3 | SENP8 conf inactive
O=C(NCc1cccc(C(F)(F)F)c1)c1ccc2nc([C@H]3C[C@H](O)[C@@H](CO)O3)[nH]c2c1	none (no result: SENP7 block, SENP6 inh, SENP8 block-1, AHR act)
COc1ccccc1NS(=O)(=O)c1cc(NC(=O)c2cccc(S(=O)(=O)N(C)C)c2)ccc1N1CCOCC1	SENP8 block-2 32.1 (no result: AHR act) | SENP8 conf inactive
COc1ccc(CCN(C)c2ccc(S(=O)(=O)N3CCCC3)cc2[N+](=O)[O-])cc1OC	SENP8 block-2 43.2 | SENP8 conf inactive
CSCC[C@H](NC(=O)N1CCn2c1nc1ccccc12)C(=O)N[C@H](Cc1ccccc1)C(=O)O	SENP8 block-2 48.6 | SENP8 conf inactive
CC(C)[C@H](NC(=O)N1c2ccccc2NC(=O)[C@@H]1C(C)C)C(=O)N1CCC(C(=O)O)CC1	SENP8 block-2 45 | SENP8 conf inactive
O=C(COc1ccccc1)N1CCN(C(=O)c2cccc(F)c2)CC1	SENP8 block-2 40.6 | SENP8 conf inactive
CSc1nncc(/C(C)=N\Nc2cccc(C)c2)n1	SENP8 block-2 46 | SENP8 conf inactive
Cc1cc(C)nc(NC(=O)c2cc3ccccc3o2)n1	none
O=C1Cc2ccccc2C(=O)N1c1ccc(F)cc1Cl	SENP8 block-2 72.1 | SENP8 conf 50.5
CC(O)/C=C/C1OC(=O)CC1Nc1ccc(C=O)cc1 (stereo unspecified)	SENP8 block-2 52 | SENP8 conf inactive
COC/C=C/C1=CC2=CC(=O)C(C)(OC(=O)c3cnc4ccccc4n3)C(=O)C2=CN1Cc1ccccc1 (stereo unspecified)	SENP8 block-2 45.0 | SENP8 conf inactive
CCOc1ccc(N=C(C)c2ccccc2O)cc1	SENP8 block-2 42 | SENP8 conf inactive
COc1ccc(NC(=O)Nc2ccccc2C(N)=O)cc1OC	none
FC(F)(F)c1cnc(-c2cnc(-c3ccccn3)nc2)c(Cl)c1	none
Cc1cc(NC(=O)CSc2nnc(C3COc4ccccc4O3)n2N)no1 (stereo unspecified)	SENP8 block-2 43 | SENP8 conf inactive
O=C(C1=C[C@H](c2csc3ccccc23)C[C@H](OCCCCO)O1)N1CCN(Cc2ccc3c(c2)OCO3)CC1	none
CC(C)c1ccc(N(CC(=O)NCC2CCCO2)C(=O)Cn2nnc(-c3cccs3)n2)cc1 (stereo unspecified)	none
CN(C)c1ccc2nsnc2c1[N+](=O)[O-]	SENP8 block-2 43 | SENP8 conf inactive
COc1ccccc1CNC(=O)[C@H](C)NC(=O)C1CCN(C(=O)[C@@H](N)C(C)C)CC1	SENP8 block-2 48 | SENP8 conf inactive
O=S(=O)(NCC(c1ccc2c(c1)OCO2)N1CCN(c2ccccc2)CC1)c1ccccc1 (stereo unspecified)	none
N=c1c2ccccc2nnn1-c1ccc(C(F)(F)F)cc1	none
Cc1cc2nccc(-c3ccc(Cl)cc3Cl)n2n1	none
CSCC[C@H](N)C(=O)N1CCC(C(=O)N[C@H](C(=O)NCc2ccccc2F)C(C)C)CC1	SENP8 block-2 48 | SENP8 conf inactive
Cc1ccc(-n2c(C)cc(/C=C3\NC(=O)NC3=O)c2C)c(C)c1	none
CC(=O)Nc1cccc(NC(=O)c2cc(-c3cccnc3)nc3ccc(Cl)cc23)c1	none
CC(C)=CCc1c2c(c3occ(-c4ccc(O)cc4)c(=O)c3c1O)C=CC(C)(C)O2	SENP8 block-2 43 | SENP8 conf inactive
CCOC(=O)c1cc([N+](=O)[O-])cc([N+](=O)[O-])c1Sc1ncnc2nc[nH]c12	SENP8 block-2 63 (no result: SENP7 block, SENP6 inh, SENP8 block-1, AHR act) | SENP8 conf inactive
N/C(=N\OC(=O)c1cc(Br)ccc1Cl)c1cccnc1	none
COc1ccc(CCNC(=O)CCC(=O)N2CCN(S(=O)(=O)c3ccc(Cl)cc3)CC2)cc1OC	SENP8 block-2 44 | SENP8 conf inactive
Cc1nn(CC#N)c(=O)n1-c1ccc(C(C)C)cc1	SENP8 block-2 41 | SENP8 conf inactive
CC1=NN(c2cc(Cl)c(S(=O)(=O)O)cc2Cl)C(=O)C1	SENP8 block-2 65.9 (no result: SENP7 block, SENP6 inh, SENP8 block-1, AHR act) | SENP8 conf inactive
Cc1ccccc1S(=O)(=O)N1[C@@H](c2ccc(F)cc2)C(C(=O)O)=CC[C@H]1c1ccc(Cl)cc1	none
